In PubChem BioAssay AID588763 (NMMLSC, 2011):
Potency and affinity values are given separately. Calls of active or inactive are those of the source. No rule for the calls is given here.

The compounds below were run against Beta-2 adrenergic receptor (Homo sapiens) (UniProt P07550) (assay: ADRB2 activation measured by internalization – cell-based, FAP fluorogen, flow cytometry, cherry pick 1, dose response (AID 588763)). Conditions: AM2.2-beta2AR cells, 90 min; series mostly up to 33 µM.
Beta-2 adrenergic receptor (Homo sapiens), sequence (P07550 whole entry, looked up): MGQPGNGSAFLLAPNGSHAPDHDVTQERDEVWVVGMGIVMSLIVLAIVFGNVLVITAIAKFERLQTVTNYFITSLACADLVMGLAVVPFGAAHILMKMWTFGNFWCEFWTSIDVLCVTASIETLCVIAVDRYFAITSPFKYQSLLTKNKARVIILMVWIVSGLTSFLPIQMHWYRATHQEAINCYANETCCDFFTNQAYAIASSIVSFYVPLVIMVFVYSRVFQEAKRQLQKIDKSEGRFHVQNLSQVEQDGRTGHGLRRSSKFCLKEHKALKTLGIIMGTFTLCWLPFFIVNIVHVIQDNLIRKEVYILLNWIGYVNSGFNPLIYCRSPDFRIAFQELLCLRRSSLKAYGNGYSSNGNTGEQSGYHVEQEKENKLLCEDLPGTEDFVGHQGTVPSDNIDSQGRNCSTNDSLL

outcome, inactive:
CC(=O)Nc1ccc(CN2CCC(Oc3ccc(C(=O)N4CCCC4)cc3)CC2)cc1, CCc1ccc(CN(C)C(=O)c2cc(COc3cncc(Cl)c3)on2)cc1, O=C(Nc1ccc(NC(=O)c2ccccc2F)cc1)c1cccs1, COc1ccc(S(=O)(=O)N(C)CC(=O)N2CCN(c3ccccc3)CC2)cc1, CCOc1cc(-c2nc3ccccn3c2NCC2CCCO2)ccc1O (stereo not drawn), Cc1cc(S(=O)(=O)N2CCOCC2)ccc1OCC(=O)Nc1cccc(C(F)(F)F)c1, O=C(Cn1nnc(-c2ccccc2)n1)Nc1ccccc1N1CCOCC1, CCOc1ccccc1CNC(=O)C1CCN(c2nnc(C)c3c(C)n(-c4ccc(C)cc4)nc23)CC1, COc1ccc(OC)c(C(=O)NC(CC(N)=O)c2ccc(N3CCN(c4ccccn4)CC3)c([N+](=O)[O-])c2)c1 (stereo not drawn), COc1ccccc1C(=O)Nc1ccc(S(=O)(=O)N2CCCCC2c2cccnc2)cc1 (stereo not drawn), COc1cc(NC(=O)c2ccc3c(c2)OCO3)ccc1NC(=O)c1ccco1, COc1ccc(OC)c(S(=O)(=O)N(C)CC(=O)N2CCN(c3ccccc3F)CC2)c1, Fc1ccc(Sc2nc(-c3ccccc3)nnc2C(F)(F)F)cc1, COc1ccc(C)cc1S(=O)(=O)N(C)CC(=O)N1CCN(c2ccccc2)CC1, O=C(c1cc2c(ccc3ccccc32)o1)N1CCN(c2ncc(C(F)(F)F)cc2Cl)CC1, NS(=O)(=O)c1ccc(NC(=O)c2cccc(N3C(=O)c4ccccc4C3=O)c2)cc1, NC(=O)CC(NC(=O)c1ccccc1)c1ccc(N2CCN(c3ccccn3)CC2)c([N+](=O)[O-])c1 (stereo not drawn), COc1ccc(CCNCC(O)c2ccccc2)cc1 (stereo not drawn), C=CCn1c(CCNC(=O)c2cccs2)nnc1SCC(=O)Nc1cccc(Cl)c1C, N=c1n(CC(=O)c2ccc([N+](=O)[O-])cc2)c2ccccc2n1Cc1ccc(Cl)cc1, CN(C)S(=O)(=O)c1cccc(NC(=O)c2ccc(N3CCOCC3)c([N+](=O)[O-])c2)c1, COc1cc(NC(=O)c2ccco2)c(OC)cc1NC(=O)c1cc(OC)c(OC)c(OC)c1, Cc1cccc(CN2CCC(Oc3ccc(C(=O)N4CCCCC4)cc3)CC2)c1, COc1ccc(S(=O)(=O)N(C)CC(=O)N2CCN(c3ccc(F)cc3)CC2)cc1OC, COc1ccccc1CNC(=O)CCn1c(=O)[nH]c2ccsc2c1=O, COc1ccccc1-c1cc(C(F)(F)F)nc(S(=O)(=O)CCCC(=O)N2CCOCC2)n1, COc1cccc(-c2ccc(NC(=O)C3CCCN(Cc4ccccn4)C3)cc2)c1 (stereo not drawn), Cc1cc(S(=O)(=O)N2CCOCC2)ccc1OCC(=O)Nc1ccccc1C(F)(F)F, O=C(CN1CCOCC1)N1CCN(c2nnc(-c3ccccc3)c3ccccc23)CC1, Cc1cc(S(=O)(=O)N2CCCCC2)ccc1OCC(=O)Nc1ccccc1, O=C1CN(S(=O)(=O)c2cccc(Cl)c2Cl)c2ccccc2N1, COc1ccc(NC(=O)Cn2nnc(-c3ccc(CN4CCOCC4)cc3)n2)c(OC)c1

Activation (receptor internalization), inactive:
COc1ccc(OC)c(NC(=O)c2sc3nc(C)cc(C)c3c2N)c1 0.987% [at 1.22 µM]
